{"source": "PubChem BioAssay (EPA / NIEHS)", "note": "Where “and” joins values, the source holds several entries; their conditions need not be identical. Identical values can stand only once. The source holds several records for some structures; these can differ, active in one and inactive in another. Calls of active or inactive are those of the source. The calls were made as follows: active = hit-call score of the fitted dose curve at least 0.9, where 1 is the maximum; inactive = score below 0.9."}
{"read-out": "Vascular endothelial growth factor receptor 2 (Homo sapiens) (UniProt P35968)", "assay": "BSK_4H_VEGFRII: BioMAP Diversity Plus: 4H Assay for Vascular endothelial growth factor receptor 2 (VEGFR2) Biomarker Activity (AID 2283031)", "settings": "primary human endothelial cells (HUVEC); actives raise or lower the signal", "protocol": "BSK_4H is a cell-based, multiplexed-readout assay that uses umbilical vein endothelium, a human vascular primary cell, with measurements taken at 24 hours after chemical dosing in a 96-well plate.BSK_4H_VEGFRII is an assay component measured in the BSK_4H assay. It measures VEGFRII antibody related to regulation of gene expression using ELISA technology.Data from the assay component BSK_4H_VEGFRII was analyzed into 1 assay endpoint. This assay endpoint, BSK_4H_VEGFRII, was analyzed with bidirectional fitting relative to DMSO as the negative control and baseline of activity. Using a type of binding reporter, gain or loss-of-signal activity can be used to understand changes in the signaling as they relate to the gene KDR. Furthermore, this assay endpoint can be referred to as a primary readout, because this assay has produced multiple assay endpoints where this one serves a signaling function. To generalize the intended target to other relatable targets, this assay endpoint is annotated to the kinase intended target family, where the subfamily is receptor tyrosine kinase.\nThe levels of cell surface (or secreted, indicated by the prefix \"s\") biomarker endpoints were measured by ELISA. Overt cytotoxicity to cells in confluent adherent cultures (all systems other than the BT system) was assessed by measuring total protein levels using sulforhodamine B (SRB) staining in parallel cultures at the time of biomarker measurements, indicated as SRB endpoints. For proliferation assays for adherent cell types, individual cell types are cultured at sub-confluence and relative cell numbers quantified by SRB staining at time points optimized for each system (48 h: 3C and CASM3C systems; 72 h: BT and HDF3CGF systems; 96 h: SAg system). SRB was performed by staining cells with 0.1% SRB after fixation with 10% TCA and reading wells at 560 nm.Viability and proliferation of PBMC (T cells) was quantified by Alamar Blue reduction for the SAg and BT systems. For PBMC viability (referred to as PBMC Cytotoxicity within the assay endpoint names), cells were plated (75,000/well in a 96-well plate) and then chemical samples added for 1 h before addition of activators, SEB and TSST-1 (20 ng/mL final concentration each). Cells were incubated for 90 h. Then, Alamar Blue (20 uL/well) (Invitrogen, Cat DAL1100) was added for 6 h, and the plates were read with a fluorescence microplate reader at 546/580 nm (excitation/emission). For PBMC proliferation, cells were plated and activated as above but incubated for only 16 h prior to addition of Alamar Blue. Plates were read after 6 h."}
{"smiles": "CCSC(=O)N(CC)C1CCCCC1", "outcome": "inactive"}
{"smiles": "COS(=O)(=O)OC", "outcome": "inactive"}
{"smiles": "CCC(C)c1cc([N+](=O)[O-])cc([N+](=O)[O-])c1O", "note": "(stereo not given)", "AC50": "8.81 µM (active)"}
{"smiles": "Cc1ccccc1CO[C@@H]1C[C@@]2(C(C)C)CC[C@]1(C)O2", "outcome": "inactive"}
{"smiles": "ClC1=C(Cl)[C@]2(Cl)[C@@H]3[C@H]4C[C@H]([C@@H]5O[C@H]45)[C@@H]3[C@@]1(Cl)C2(Cl)Cl", "outcome": "inactive"}
{"smiles": "Oc1c(Cl)c(Cl)c(Cl)c(Cl)c1Cl", "AC50": "11.6 µM (active)", "outcome": "inactive"}
{"smiles": "N#Cc1ccc(N(CC(N)=O)CC(F)(F)F)cc1C(F)(F)F", "outcome": "inactive"}
{"smiles": "ClC1=C(Cl)[C@]2(Cl)[C@@H]3[C@@H](Cl)[C@H]4O[C@H]4[C@@H]3C1(Cl)C2(Cl)Cl", "outcome": "inactive"}
{"smiles": "CCCN(CCC)N=O", "outcome": "inactive"}
{"smiles": "C[C@]12CCC(=O)C=C1CC[C@@H]1[C@@H]2CC[C@]2(C)C(=O)CC[C@@H]12", "outcome": "inactive"}
{"smiles": "O=C(NC(=O)c1c(F)cccc1F)Nc1cc(Cl)c(OC(F)(F)C(F)F)c(Cl)c1", "outcome": "inactive"}
{"smiles": "Oc1ccc(Cl)cc1Cl", "outcome": "inactive"}
{"smiles": "CC(C)C(=O)OCC(C)(C)C(OC(=O)C(C)C)C(C)C", "note": "(stereo not given)", "outcome": "inactive"}
{"smiles": "O=C(O)C(F)(F)C(F)(F)C(F)(F)C(F)(F)C(F)(F)C(F)(F)C(F)(F)C(F)(F)C(F)(F)F", "outcome": "inactive", "AC50": "43.2 µM (active) and 55.4 µM (active)"}
{"smiles": "Nn1cnnc1", "outcome": "inactive"}
{"smiles": "CC(c1ccc(O)cc1)(c1ccc(O)cc1)c1ccc(O)cc1", "outcome": "inactive"}
{"smiles": "CC(C)(O)C(=O)Nc1ccc([N+](=O)[O-])c(C(F)(F)F)c1", "outcome": "inactive"}
{"smiles": "c1cc2ccc3cccc4ccc(c1)c2c34", "outcome": "inactive"}
{"smiles": "ClC1=C(Cl)[C@]2(Cl)[C@@H]3[C@@H]4C[C@@H]([C@H]5O[C@@H]45)[C@@H]3[C@@]1(Cl)C2(Cl)Cl", "outcome": "inactive"}
{"smiles": "CCCCCCCCCC[N+](C)(C)CCCCCCCCCC", "AC50": "2.01 µM (active)"}
{"smiles": "Nc1ccc(-c2ccc(N)cc2)cc1", "outcome": "inactive"}
{"smiles": "O=S(=O)(O)C(F)(F)C(F)(F)C(F)(F)C(F)(F)C(F)(F)C(F)(F)F", "outcome": "inactive"}
{"smiles": "ClC(Cl)=C(c1ccc(Cl)cc1)c1ccc(Cl)cc1", "AC50": "34.9 µM (active)"}
{"smiles": "Sc1ccccc1", "outcome": "inactive"}
{"smiles": "O=C(O)C(F)(F)C(F)(F)C(F)(F)C(F)(F)C(F)(F)F", "outcome": "inactive"}
{"smiles": "CCCCCCOC(=O)c1ccccc1C(=O)OCCCCCC", "outcome": "inactive"}
{"smiles": "CCOCCOC(C)=O", "outcome": "inactive"}
{"smiles": "Clc1ccc(C(c2ccccc2Cl)C(Cl)(Cl)Cl)cc1", "note": "(stereo not given)", "AC50": "17.2 µM (active)"}
{"smiles": "Cc1cc(O)ccc1Cl", "outcome": "inactive"}
{"smiles": "O=NN(c1ccccc1)c1ccccc1", "outcome": "inactive"}
{"smiles": "Cc1ccccc1O", "outcome": "inactive"}
{"smiles": "CCCCCCCCOC(=O)c1ccccc1C(=O)OCCCCCCCC", "outcome": "inactive"}
{"smiles": "CN(C)CCO", "outcome": "inactive"}
{"smiles": "Cc1cc(-c2ccc(N)c(C)c2)ccc1N", "outcome": "inactive"}
{"smiles": "CCNc1nc(NC(C)C)nc(SC)n1", "outcome": "inactive"}
{"smiles": "CCOC(=O)C(O)(c1ccc(Cl)cc1)c1ccc(Cl)cc1", "AC50": "27.9 µM (active)"}
{"smiles": "Clc1ccc(Cl)cc1", "outcome": "inactive"}
{"smiles": "O=S(=O)(O)C(F)(F)C(F)(F)C(F)(F)C(F)(F)F", "outcome": "inactive"}
